The source of these data is paper PMC5540273 (PLoS ONE, 2017).

As usually defined, the Kd is a measure of binding affinity in units of concentration.

Assay [1] concerns T1, TIE2.
T1 construct: gene TEK

Assay [2] has as its system TLK1.
Assay [3] concerns TNIK.
Assay [4] relates to WNK4.
For assay [5], the system named is TNK2.
For assay [6], the system named is T2, TRKA.
T2 construct: gene NTRK1

Assay [7] concerns T3, TRKC.
T3 construct: gene NTRK3

The subject of assay [8] is TRPM6.
For assay [9], the system named is TSSK1B.
The subject of assay [10] is T4, YANK3.
T4 construct: gene STK32C

The test system of assay [11] is T5, YSK1.
T5 construct: gene STK25

For assay [12], the system named is TXK.
In assay [13] the test system is TYK2(JH1domain-catalytic).
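Further: kd values determined as follow-up on hits from a single-replicate KINOMEscan panel screen.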

Compound `O=C(Nc1ccccc1)Nc1cccc(Oc2ccc3nccn3n2)c1` had a dissociation constant (Kd) in assay [1] of over 10 µM. On to `NC(=O)c1nnc2ccccc2c1N`, for which, in [1], the Kd was over 10 µM. `Cc1ccccc1-n1cnc2c(N)ncnc21` [SKF-97510] returned a Kd in assay [2] of over 10 µM.

With `Cc1ccc(-c2cc(-c3c[nH]nc3-c3ccccn3)ccn2)cc1` [GW684088], the Kd was 0.16 µM in [3] and over 10 µM in assay [4]. In turn, `COc1ccc(Nc2nccc(-c3cccc(NC(=O)c4cc5cc(F)ccc5[nH]4)c3)n2)cc1` [GSK1229782] came in with a Kd in assay [3] of 0.82 µM.

In turn, `Cc1ccc(C(=O)Nc2ccc(Nc3ccnc4cc(-c5ccccn5)ccc34)cc2O)cc1.Cl` [GW440146] showed a Kd in assay [5] of 0.12 µM. For the compound `Cc1cc(-c2ccc3c(c2)CC[C@@H](N[C@@H](C)c2ccccc2)C3)cnc1N.Cl` [GW412617], binding in assay [6] was put at a Kd of 2.5 µM. Turning to `COc1cccc(NC(=O)NC2CCN(c3ccnc(Nc4ccc(F)cc4)n3)C2)c1` (stereo not drawn) [GSK1379721], the dissociation constant (Kd) in assay [7] stood at 0.31 µM. For `Cn1ccc2ncnc(Oc3ccc(Nc4nc5ccccc5[nH]4)cc3)c21`, the Kd in [8] was over 10 µM.

With `CS(=O)(=O)c1ccc(-c2nc3n(c2-c2ccncc2)CCC3)cc1` [SKF-105942], the dissociation constant (Kd) in [9] and in [10] was over 10 µM in each case.

In the case of `CCCc1ccc(S(=O)(=O)NC2CCN(c3ccnc(Nc4ccc(F)cc4)n3)C2)cc1` (stereo not drawn) [GSK1379715], the Kd in assay [9], in assay [10] and in assay [11] was over 10 µM throughout. `Cc1cccc(-c2cc(Nc3ccncc3)c3ccccc3n2)n1` [GSK223675] returned a Kd in assay [12] of over 10 µM. In turn, `Cc1csc(-c2nc(Nc3ccncc3)c3ccccc3n2)n1` [GW869640] returned a Kd in assay [13] of over 10 µM. For `Cl.Oc1ccc(-c2nc(-c3ccccc3)[nH]c2-c2ccncc2)cc1` [SB-428218], the Kd in [13] is over 10 µM.
